The assay in a line: STAT3 blockade with qPCR and toxicity readouts – cell-based, STAT1 panel, cytotoxicity, late-stage follow-up (AID 2078). Particulars: STAT3/STAT1 inhibition panel, cell reporter assay, Quantitative PCR; qPCR mRNA fold change, at 10 µM, stronger effect = lower value. In general terms: Real-time PCR tracks product formation cycle by cycle.

SMILES strings stand for the structures. The source made the active and inactive calls. How the calls were made is not given here.

In the case of `c1ccc(CC2CCN(c3ncnc4sccc34)CC2)cc1`, the fold change amounted to 0.68 and the outcome was “active; probe”.

Values taken from PubChem BioAssay AID2078 (The Scripps Research Institute Molecular Screening Center, 2009).
